Test results: paper PMC4336329 (PLoS ONE, 2015)
The campaign covered roughly 310,000 compounds. About 2,200 (0.71%) showed an effect of 50% or more. The effect is printed as a negative number. The entries come from a sample that favours strong results as a whole.

These compounds were tested against human ether-à-go-go-related gene (hERG) potassium channel (human, UniProt Q12809) (assay: primary screen, population patch clamp on CHO cells stably expressing hERG; higher = less effect of the substance).
Sequence of human ether-à-go-go-related gene (hERG) potassium channel (Q12809 whole entry, looked up): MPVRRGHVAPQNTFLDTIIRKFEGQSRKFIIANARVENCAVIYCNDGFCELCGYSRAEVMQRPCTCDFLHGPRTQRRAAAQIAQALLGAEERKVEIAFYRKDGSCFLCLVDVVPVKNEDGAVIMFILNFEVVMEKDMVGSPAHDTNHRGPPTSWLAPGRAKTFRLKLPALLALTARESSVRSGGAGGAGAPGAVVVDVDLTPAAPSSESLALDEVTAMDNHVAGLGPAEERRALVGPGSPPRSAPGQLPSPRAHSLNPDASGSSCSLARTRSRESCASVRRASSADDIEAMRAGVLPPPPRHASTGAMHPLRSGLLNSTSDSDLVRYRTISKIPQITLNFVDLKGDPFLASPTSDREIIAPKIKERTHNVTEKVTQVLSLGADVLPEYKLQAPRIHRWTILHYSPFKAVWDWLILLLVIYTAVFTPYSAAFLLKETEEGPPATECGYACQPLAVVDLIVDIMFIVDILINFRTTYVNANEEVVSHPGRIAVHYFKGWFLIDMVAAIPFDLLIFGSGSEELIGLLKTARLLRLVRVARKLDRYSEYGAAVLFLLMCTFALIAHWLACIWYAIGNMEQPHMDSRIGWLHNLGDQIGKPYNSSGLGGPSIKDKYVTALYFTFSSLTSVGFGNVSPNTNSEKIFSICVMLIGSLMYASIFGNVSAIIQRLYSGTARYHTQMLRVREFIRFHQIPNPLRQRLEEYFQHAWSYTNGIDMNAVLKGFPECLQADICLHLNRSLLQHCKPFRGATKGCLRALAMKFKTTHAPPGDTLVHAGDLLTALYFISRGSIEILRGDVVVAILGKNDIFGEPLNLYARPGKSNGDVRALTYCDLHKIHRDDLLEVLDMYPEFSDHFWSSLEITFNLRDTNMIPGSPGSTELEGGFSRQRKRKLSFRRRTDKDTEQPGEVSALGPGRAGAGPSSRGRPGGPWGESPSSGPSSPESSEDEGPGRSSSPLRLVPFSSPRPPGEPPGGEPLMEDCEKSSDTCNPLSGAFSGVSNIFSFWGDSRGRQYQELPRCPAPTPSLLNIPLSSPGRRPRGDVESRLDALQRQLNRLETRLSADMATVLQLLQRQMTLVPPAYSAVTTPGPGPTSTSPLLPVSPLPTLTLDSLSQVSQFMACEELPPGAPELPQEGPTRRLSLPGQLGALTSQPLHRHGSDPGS

| SMILES | hERG current change (%, negative = inhibition) at 1uM |
| --- | --- |
| Nc1nc(Cn2nnc(-c3ccccc3Cl)n2)nc(N2CCOCC2)n1 | -25.9% |
| Fc1ccc(CSc2ccc3nnc(-c4ccccn4)n3n2)cc1 | -92.9% |
| COc1ccc(CC2(CO)CCN(Cc3ccc4nsnc4c3)CC2)cc1 | -4.45% |
| Cc1ccc(CSc2ccc(-c3ccc4c(c3)OCO4)nn2)cc1 | 12.7% |
| COC(=O)C1=C(O)C(C(=O)OC)C(c2ccc(C)cc2)C(C#N)(C#N)C1c1ccc(C)cc1 (stereo not drawn) | 6.75% |
| COc1cc(S(=O)(=O)Nc2ncn[nH]2)ccc1Cl | 13.5% |
| c1ccc2c(N3CCCCC3)nc(N3CCCC3)nc2c1 | -64.6% |
| N=c1c2c(-c3ccccc3)c(-c3ccccc3)oc2ncn1Cc1ccco1 | 9.94% |
| Brc1ccc(-c2cnco2)cc1 | 9.53% |
| CCOc1cc(/C=N/NC(=O)c2cccnc2)cc(Br)c1OCC(N)=O | -69.4% |
| Cn1c(CSCc2ccc(F)cc2)n[nH]c1=S | 13.6% |
| CCCCCCCCOC(=O)c1nc(Cl)c(Cl)c(N)c1Cl | -64.4% |
| Cc1cc(Cl)ccc1NC(=O)COC(=O)c1c(C)noc1C | 7.79% |
| COc1ccc(Cc2noc(CN3CCN(C4CCc5ccccc5C4)CC3)n2)cc1OC (stereo not drawn) | -32% |
| O=C(c1ccc(-c2ccccc2)c(F)c1)C1CCCN(CCCn2cccn2)C1 (stereo not drawn) | -38.6% |
| Cc1cc(Oc2ccc(-c3ccccc3)cc2)nc(N2CCOCC2)n1 | 2.61% |
| O=C(CN1CCC(NC(=O)c2cccc(F)c2)CC1)Nc1ccc(Br)cc1 | -53.9% |
| CN1CCN(C(=O)/C(=C/c2ccc(F)cc2)NC(=O)c2ccccc2)CC1 | -80.8% |
| CC(CCc1ccc(O)cc1)NCc1ccc(Cl)cc1Cl (stereo not drawn) | -10.9% |
| CCCn1c2ccccc2c2cnn(CC(=O)NC3CCCCC3)c(=O)c21 | 10.5% |
| O=C1CC2(CCN(C(=O)COc3ccc(Cl)cc3)CC2)Oc2ccccc21 | -70.4% |

| SMILES | hERG current change (%, negative = inhibition) at 1uM |
| --- | --- |
| N=c1c(C(=O)NCc2ccc3c(c2)OCO3)cc2c(=O)n3ccccc3nc2n1CC1CCCO1 (stereo not drawn) | -84.2% |
| COc1ccc(CCN(C)C(=O)c2ccc(S(=O)(=O)Nc3ccccc3C)cc2)cc1OC | 10.8% |
| O=C(CN1CCC(C(=O)c2ccc(F)cc2)CC1)NCc1ccccc1F | 2.84% |
| CN(C)c1nc2ccccc2c(N)c1-c1ccccc1.O=C(O)C(=O)O | -39.7% |
| FC(F)(F)C(Oc1nc(Nc2ccc(Cl)cc2)nc(N2CCOCC2)n1)C(F)(F)F | 11.9% |
| Cc1ccc(NC(=O)/C(C#N)=C/c2ccc(C)s2)c(C)c1 | 14.2% |
| COc1ccc(Nc2nc(N)nc(CN3CCOCC3)n2)cc1 | 1.93% |
| COc1ccc(NC(=O)CN2CCCC2)cc1 | 14.6% |
| O=C(CNC(=O)c1ccc(Br)cc1)NCC(=O)OCC(=O)c1ccccc1 | 9.69% |
| O=c1[nH]c(=O)n(Cc2ccco2)c2c1C(C(F)(F)F)(C(F)(F)F)N=C(Cc1ccccc1)N2 | 6.17% |
| COCCNC(=O)c1ccccc1NC(=O)c1ccc(OC)c(OC)c1 | 4.05% |
| COc1cccc(NC(=O)CN2C(=O)COc3ccc(Cl)cc32)c1 | 8.19% |
| Cc1ccc(C(=O)NC2CC3CCCC(C2)N3Cc2ccccc2)cc1 (stereo not drawn) | -6.55% |
| COC(=O)c1cc(NC(=O)C2(S(=O)(=O)c3ccc(C)cc3)CC2)cc(C(=O)OC)c1 | 0.157% |
| O=C(/C=C/c1ccccc1Cl)c1cccnc1 | 6.53% |
| Cc1ccc2c(CC(=O)NCC3(N4CCOCC4)CCCCC3)coc2c1C | -5.15% |
| S=C(Nc1ccc(Cl)cc1Cl)N1CCN(c2ccccn2)CC1 | 12.7% |
| COc1ccc2c(c1)Sc1ccccc1N2CCN(C)C.O=C(O)C(=O)O | 2.44% |
| CC(C)C(C(=O)C=[N+]=[N-])N1C(=O)c2ccccc2C1=O (stereo not drawn) | 11.2% |
| CC(=O)NC1CC2CCCC(C1)N2Cc1ccc(C)cc1 (stereo not drawn) | -10.4% |
| O=C(c1ccco1)N1CCN(CCOc2ccccc2)CC1 | 10.3% |

| SMILES | hERG current change (%, negative = inhibition) at 1uM |
| --- | --- |
| O=C(CCN1C(=O)/C(=C/c2ccc(F)cc2)SC1=S)NNC(=O)c1cccnc1 | 1.06% |
| COCCn1c(SCc2ccccc2)nc2c1c(=O)[nH]c(=O)n2C | 11.8% |
| COc1ccc([C@@H]2Sc3cc(OC)ccc3N(CCN(C(C)C)C(C)C)C(=O)[C@H]2OC(C)=O)cc1.Cl | -70% |
| COC(=O)CCC(=O)N(C)CC1CCCN(CCc2cccc(C(F)(F)F)c2)C1 (stereo not drawn) | -39.9% |
| CCN1/C(=C/c2ccc3cc(C)ccc3[n+]2CC)Sc2ccccc21.[I-] | -100% |
| CCN(CC)CCN(C(=O)c1ccc(C(=O)c2ccccc2)cc1)c1nc2c(OC)cccc2s1.Cl | -33% |
| O=C(/C=C/c1ccccc1)Nc1cc(S(=O)(=O)N2CCOCC2)ccc1N1CCCC1 | 15.7% |
| Cc1cc(CN2CCC(n3nccc3NC(=O)c3ccccc3Cl)CC2)cc(C)c1O | -64.4% |
| CC1(c2ccc(OC(F)F)cc2)NC(=O)N(CC(=O)Nc2ccc(OC(F)F)cc2)C1=O (stereo not drawn) | -100% |
| O=C(c1ccco1)N1CCN(Cc2cc(=O)c(OCc3ccc([N+](=O)[O-])cc3)co2)CC1 | -29.4% |
| COc1ccc2[nH]cc(C(=O)CN(C)CCc3ccc(OC)c(OC)c3)c2c1 | -60.6% |
| O=C(NCc1cccnc1)/C(=C/c1ccccc1)NC(=O)c1ccccc1 | -23.3% |
| Fc1ccccc1NC(=S)N1CCOCC1 | 12.2% |
| S=C1N(c2ccccc2)C(c2ccccc2)N2CCCN12 (stereo not drawn) | 6.76% |
| COc1ccc(NC(=O)CN2CCCCC2)cc1.O=C(O)C(=O)O | 10.6% |
| COC(=O)C(NC(=O)c1c(C)nn(C)c1Cl)c1ccccc1 (stereo not drawn) | 14.2% |
| O=c1[nH]c2ccccc2cc1CN(Cc1cccnc1)S(=O)(=O)c1ccc([N+](=O)[O-])cc1 | -5.07% |
| Cc1onc(-c2ccccc2)c1-c1ccnn1C(=O)NC(C)C | 6.54% |
| CC(C)(C)C1CCC(OC(=O)CN2CCCCC2)CC1 (stereo not drawn) | 2.3% |
| CON(c1nc(Cl)nc(N(C)C)n1)S(=O)(=O)c1ccccc1Cl | 6.38% |
| COc1cc(O)c(C(CCN2CCCC(C)C2)c2ccc3c(c2)OCO3)c(OC)c1 (stereo not drawn) | -84.1% |

| SMILES | hERG current change (%, negative = inhibition) at 1uM |
| --- | --- |
| CC1(C)CC2(CC(c3ccccc3)Oc3cc(O)ccc32)NC(=O)N1 (stereo not drawn) | 10.8% |
| COc1cc(OC)cc(C(=O)N2CCN(C(=O)COc3ccc4ccccc4c3)CC2)c1 | -4.51% |
| Cc1cccc(-c2c3c(=O)n(C)c(=O)n(C)c3cn2-c2ccc(O)cc2)c1 | 13.8% |
| CCOC(=O)C1CCN(C/C=C/c2ccccc2)CC1 | 4.64% |
| Cc1ccc2[nH]c3c(=O)n(CCC4=CCCCC4)cnc3c2c1 | 11% |
| CC(=O)c1ccc(S(=O)(=O)N2CCN(CC(=O)Nc3ccccc3C(=O)NC3CC3)CC2)cc1 | -43.4% |
| CCOc1ccccc1CNCCc1ccc2c(c1)OCO2.Cl | 1.75% |
| O=C(c1cc2cc([N+](=O)[O-])ccc2oc1=O)N1CCN(C2CCCCC2)CC1 | -60.8% |
| O=C(CN1CCCCC1)NCC(=O)Nc1ccc(Br)cc1C(=O)c1ccccc1 | -77.2% |
| CCOc1ccc(NS(=O)(=O)c2ccc(SC)cc2)cc1 | 0.548% |
| Cc1ccc2[nH]c(=O)c(CN(CCCN(C)C)C(=O)Nc3cccc(Cl)c3)cc2c1 | -26.3% |
| COc1ccc(CCNC(=O)C2CCN(Cc3nc(-c4ccccc4C)oc3C)CC2)cc1OC | -59.9% |
| O=C(CSc1ccc2nnc(-c3ccccn3)n2n1)Nc1ccc2c(c1)OCCO2 | -2.96% |
| CCOC(=O)C(C)Sc1nc2c(c(=O)[nH]c(=O)n2C)n1C/C=C(/C)Cl (stereo not drawn) | -62.6% |
| CCOC(=O)c1cnc2ccccc2c1NCCc1ccc(OC)c(OC)c1 | -72% |
| C=C(C)CSc1nc(N)c2c(C)c(C)sc2n1 | 10.3% |
| O=C(c1ccco1)N1CCN(C(=O)c2ccc(-c3ccc(Cl)cc3)o2)CC1 | -67.5% |
| CCCCN(C)CCCNC(=O)c1cn(C)c2ccc(S(=O)(=O)N(C)C3CCCCC3)cc2c1=O | -45.6% |
| CCCCCCCCCCCCCCCC[N+](C)(C)CCN(Cc1ccc(OC)cc1)c1ncccn1.[Br-] | -61.5% |
| COc1ccccc1N1CCN(C(=O)c2cn(C)c3ccc(S(=O)(=O)N4CCOCC4)cc3c2=O)CC1 | 13.1% |
| COC(=O)c1ccc(Cn2nc(C)c([N+](=O)[O-])c2C)o1 | 2.01% |
